High-throughput results from PubChem.
hgDAF12 agonist: agonists of H. glycines DAF-12 nuclear receptor | 1.8% of 370,000 active | AID 687014 | HEK293 GAL4-hgDAF12 UAS-luciferase reporter, agonist luminescence; normalized to butyrate control | activation, % at 6.8 µM;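 active means activation above a cutoff set at the mean of all screened compounds plus 3 SD, cut at about 10% in these data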;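 further: 0% = DMSO wells and 100% = sodium butyrate wells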
ssDAF-12 act: S. stercoralis DAF-12 activation, primary screen. HEK293 ssDAF-12/GRIP1 lit1-tk-luc reporter, luminescence; % of 3 µM dafachronic acid response. activation, % at 6.8 µM. 1% of 370,000 active. AID 652126;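 active means activation above the mean over all tested compounds plus 3 SD, cut at about 0.9% in these data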;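 further: 0% = DMSO-only wells and 100% = 3 µM delta7-dafachronic acid wells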
DAX1 inh-1: NR0B1 (DAX1) inhibition | P51843 | HEK293 Gal4-DAX1 luciferase reporter, luminescence | inhibition, % at 6.75 µM | 0.99% of 340,000 active | AID 504766;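 active means inhibition above the mean over all tested compounds plus 3 SD, cut at about 4.2% in these data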;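 further: 0% = DAX1-transfected cells with DMSO and 100% = empty-vector control cells with DMSO; inhibition shows as a rise in luminescence from relieved DAX1 repression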
Target sequence (P51843 207-470 limits assumed): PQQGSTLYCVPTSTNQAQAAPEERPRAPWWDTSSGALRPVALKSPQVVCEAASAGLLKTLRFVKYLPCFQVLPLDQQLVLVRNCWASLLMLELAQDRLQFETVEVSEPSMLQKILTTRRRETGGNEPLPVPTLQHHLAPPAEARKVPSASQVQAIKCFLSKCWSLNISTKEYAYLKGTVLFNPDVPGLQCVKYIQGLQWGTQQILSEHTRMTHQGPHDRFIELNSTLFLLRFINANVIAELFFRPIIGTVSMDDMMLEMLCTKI
hcDAF12 agonist: H. contortus DAF-12 activation, primary screen; HEK293 hcDAF-12 lit1-tk-luc reporter, luminescence; 0% DMSO, 100% Δ7-dafachronic acid; 1.4% of 370,000 active; activation, % at 6.8 µM; AID 652067;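 active means activation above the mean of all tested compounds plus 3 SD, cut at about 5.5% in these data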;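 further: 100% = response to 3 µM Δ7-dafachronic acid high control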
DAX1 inh-2: blocks DAX1 repression of SF-1 activated StAR promoter; HEK293T StAR-luciferase reporter, SF-1/DAX-1 repression relief; inhibition, % at 6.8 µM; 1.1% of 370,000 active; AID 652010;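 active means inhibition above the mean over all tested compounds plus 3 SD, cut at about 3.6% in these data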;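 further: 0% = DAX-1 cells with DMSO and 100% = cells lacking DAX-1 with DMSO; higher inhibition means more luminescence from relief of DAX-1 repression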
An asterisk follows results filed as active; . = not tested or not shown. Most compounds without a hit are left out; they make up all but 4.1% or so of the library.

SMILES	hgDAF12 agonist	ssDAF-12 act	DAX1 inh-1	hcDAF12 agonist	DAX1 inh-2
CCOC(=O)c1c(C)[nH]c(C(=O)OCc2ccccc2F)c1C	13*	0	5.5*	6.3*	3
COc1cccc(COC(=O)Nc2ccccc2)c1OC	12*	0	.	2	3
Cc1nn(-c2ccccc2)c(Cl)c1C(=O)N1CCN(C)CC1	2	-1	9.1*	0	-1
Cn1cccc1C(=O)NCCc1ccccc1	13*	0	0	4	2
CCOc1ccc(N(CC(=O)NCCSCc2ccccc2Cl)S(C)(=O)=O)cc1	1	-2	-2	-2	0
Cc1nn2c(-c3ccncc3)nnc2c2ccccc12	1	-1	0	-3	0
Cc1cc(NC(=O)C(C)SCC(=O)Nc2nnc(CC(C)C)s2)no1 (centres undefined)	1	-1	1	-1	3.6*
Cc1ccc(S(=O)(=O)Oc2cccc(N3C(=O)C4CC=CCC4C3=O)c2)cc1 (centres undefined)	0	-2	8.0*	0	0
CCc1ccccc1Nc1ccc(C(=O)O)cc1N	7	-2	6.6*	2	0
Cc1nccnc1Sc1ccccc1	-2	2.0*	0	1	0
COC(=O)c1cc(-c2cc3ccccc3o2)c(=O)n2c1CCC2	4	0	.	2	0
O=C(CSc1ccccn1)Nc1ccc2c(c1)OCCO2	10	0	4	2	1
O=c1[nH][nH]cc1C=Nc1ccc(Cl)cc1Cl	-1	1.6*	1	0	0
COc1ccc(N(C(=O)c2cccc([N+](=O)[O-])c2)S(=O)(=O)c2cccs2)cc1	-1	-1	5.1*	0	-1
CCOC(=O)[C@]12CCCCC/C=C\1N(CCc1ccc(Cl)cc1)C(=O)[C@H]2CC(=O)NCCC(C)C	-2	-1	.	-3	-1
Cc1ccc(NC(=O)c2ccc(NCc3ccc(F)cc3)nc2)cc1	1	0	2	0	0
C[N+]1(C)CC2=Cc3ccccc3CC2C1 (centres undefined)	-1	-2	4.8*	-1	0
Cc1sc(N=Nc2ccc(N(C)C)cc2)[n+]([O-])c1C	5	0	2	4	3.7*
CSCCC(NC(N)=O)C(=O)Nc1cccc(C#N)c1 (centres undefined)	4	-2	5.1*	-1	0
O=C(C(=O)N1CCC(CNC(=O)C2COc3ccccc3O2)CC1)c1cc2ccccc2o1 (centres undefined)	0	-1	.	-1	0
Cc1ccc(NC(=O)c2ccc(Nc3ccccc3F)nc2)cc1	5	1.2*	0	2	0
Cc1ccc(Cl)cc1N(CC(=O)Nc1cccc(N(C)S(C)(=O)=O)c1)S(C)(=O)=O	2	1.1*	0	4	-1
Cc1ccc(NC(=S)NC(=O)c2ccccc2)cc1NC(=S)NC(=O)c1ccccc1	10	-1	1	6.2*	1
N#C/C(=C\Nc1ccccc1O)c1nc2ccccc2o1	5	0	2	6.3*	0
CCOC(=O)/C(C#N)=C/c1cn(CCOc2ccccc2)c2ccccc12	1	6.7*	0	-1	0
SMILES	hgDAF12 agonist	ssDAF-12 act	DAX1 inh-1	hcDAF12 agonist	DAX1 inh-2
Cc1ccsc1C=Nc1ccc(O)cc1	.	.	1	.	.
CCCn1c2c(c(O)c(C(=O)Nc3nc4ccccc4s3)c1=O)CCCC2	1	0	2	6.0*	0
COc1ccc(OC)c(NC(=O)COc2ccc(S(=O)(=O)N3CCCC3)cc2)c1	1	-1	1	-2	0
COc1cccc(C(=O)NOCc2ccccc2)c1OC	10	1	1	3	4.4*
COc1ccc(Nc2oc(-c3ccccc3)nc2C#N)cc1	10*	-2	-1	1	0
O=C(/C=C/c1c(F)cccc1Cl)Nc1ncccn1	6	0	4.6*	5	2
O=C(Nc1ccc(N2CCOCC2)cc1)c1ccc(Br)o1	12*	0	1	4	3
O=C(N[C@@H](Cc1cccnc1)C(=O)N1CCC[C@H]1C(=O)NCc1ccccc1)c1ccc(Cl)c(Cl)c1	4	-1	.	0	1
COc1ccc2oc(=O)c(-c3nc4ccccc4o3)cc2c1	3	0	2	0	0
CCCc1nc2ccc(C)cn2c1Cc1cccc(Cl)c1	8	1.6*	.	5.6*	1
COc1cccc2c1C(=O)c1c(O)c3c(c(O)c1C2=O)CC(O)(C(C)=O)CC3OC1CC(N(C)C)C(O)C(C)O1 (centres undefined)	-11	-3	-7	-4	-10
COc1ccc2c(C(=O)c3ccc(C)cc3)n(CCCC(N)=O)[n+]([O-])c2c1	1	0	-1	6.1*	0
COc1ccc(/C=C/C(=O)OCC(=O)Nc2ccc3c(c2)OCO3)cc1	2	-1	-1	0	1
C/C(=N\NC(=O)c1sccc1C)c1cccnc1	9	0	1	4	4.2*
COc1ccccc1NC(=O)COc1ccc(Br)cc1CNCCCN1CCOCC1	0	-1	0	1	1
COCCCN(C(=O)Cc1csc(-c2cccc(Cl)c2)n1)c1c(N)n(Cc2ccccc2)c(=O)[nH]c1=O	3	-1	1	-1	1
CC(c1ccccc1)n1cc(C(=O)N2CCCC2)nn1 (centres undefined)	2	-1	.	0	-1
COc1ccc(OC)c(NC(=O)Nc2cccnc2)c1	5	-2	0	0	1
Cc1cc(/C=C(\C#N)C(=O)NCc2cccs2)c(C)n1-c1ccccc1F	7	1.1*	3	4	1
CN(C(=O)CSc1nc2ccccc2c(=O)n1-c1ccccc1F)C1CCS(=O)(=O)C1 (centres undefined)	-3	0.9*	-1	1	-1
C=CCN1C(=O)[C@@H](CC(=O)NCc2cccc(C(F)(F)F)c2)[C@]2(C(=O)OCC)CCCCC/C=C/12	2	-1	.	1	1
Cc1ccccc1C(=O)NNC(=O)c1cccn1C	4	0	1	3	4.0*
c1ccc(Cn2c(-c3ccco3)nc3nc4ccccc4nc32)cc1	7	0	2	1	2
O=C(Cc1ccccc1)NC1CCCCN(Cc2cccc(Cl)c2)C1=O (centres undefined)	3	-2	.	-2	1
O=c1c(-c2c(O)cc(O)c3c(=O)cc(-c4ccc(O)cc4)oc23)c(-c2ccc(O)cc2)oc2cc(O)cc(O)c12	-3	-1	2	-2	-1
COc1ccc(N2C(=O)c3n[nH]c(C(C)C)c3C2c2ccccc2)cc1 (centres undefined)	0	-1	.	-1	0
CCCC/C=C1/[C@H](c2ccccc2)N(C)C2=N[C@@H](c3ccccc3)CC(=O)N21	-3	-2	.	-4	.
CCC[C@H]1[C@@H](OC(=O)NCc2ccccc2)CC[C@@]23CCCN2C(=O)CCC[C@@H]13	1	-2	.	0	.
CSc1ccc(Cn2c(C)c(C(=O)NCc3cccc(Cl)c3)sc2=O)cc1	-2	-1	.	-2	0
